Measurements reported in PubChem BioAssay AID1159580 (chemical genetic matrix, 2015).
The whole screen tested about 5,500 compounds, of which about 2,000 (36%) were called active. Roughly 18% stayed inconclusive and do not appear here. No stated cut-off is given here; in the data, active means normalized growth mostly below about 0.91 (no sharp cut-off); inconclusive means no clear call, values can overlap the other calls; inactive means mostly above about 0.92. The list shows a part of the results.

Test: chemical genetic growth profiling, strain panel (AID 1159580);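 further: tested at 20 µM; growth read once vehicle control cultures reached saturation at 30 °C; 1 = growth at the plate median or of vehicle wells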
Details: growth OD

Measured: normalized growth

C=CC1=C(C(=O)O)N2C(=O)[C@@H](NC(=O)/C(=N/O)c3csc(N)n3)[C@H]2SC1
inactive: S. cerevisiae deletion strains, locus YJR066W, strain TOR1, stronger effect = lower value 0.95 | S. cerevisiae deletion strains, locus YJR075W, strain HOC1, stronger effect = lower value 1.01 | S. cerevisiae deletion strains, locus YKL009W, strain mrt4, stronger effect = lower value 0.995 | S. cerevisiae deletion strains, locus YKL068W, stronger effect = lower value 1 | S. cerevisiae deletion strains, locus YKL085W, strain MDH1 (second series), stronger effect = lower value 0.989 | S. cerevisiae deletion strains, locus YKL085W, strain MDH1, stronger effect = lower value 0.989 | S. cerevisiae deletion strains, locus YKL160W, strain elf1, stronger effect = lower value 1.02 | S. cerevisiae deletion strains, locus YKL190W, strain CNB1, stronger effect = lower value 1.02 | S. cerevisiae deletion strains, locus YKR001C, strain vps1, stronger effect = lower value 0.979 | S. cerevisiae deletion strains, locus YKR026C, strain gcn3, stronger effect = lower value 1.03 | S. cerevisiae deletion strains, locus YKR091W, strain srl3, stronger effect = lower value 1.02 | S. cerevisiae deletion strains, locus YLL001W, strain dnm1, stronger effect = lower value 1.02 | S. cerevisiae deletion strains, locus YLL026W, stronger effect = lower value 1.03 | S. cerevisiae deletion strains, locus YLL041C, strain sdh2, stronger effect = lower value 1.02 | S. cerevisiae deletion strains, locus YLR027C, strain aat2, stronger effect = lower value 1.02 | S. cerevisiae deletion strains, locus YLR039C, strain RIC1, stronger effect = lower value 1.04 | S. cerevisiae deletion strains, locus YLR058C, strain SHM2, stronger effect = lower value 0.996 | S. cerevisiae deletion strains, locus YLR102C, strain apc9, stronger effect = lower value 0.997 | S. cerevisiae deletion strains, locus YLR113W, strain HOG1, stronger effect = lower value 1.02 | S. cerevisiae deletion strains, locus YLR221C, strain rsa3, stronger effect = lower value 1.04 | S. cerevisiae deletion strains, locus YLR258W, strain gsy2, stronger effect = lower value 1.02 | S. cerevisiae deletion strains, locus YLR262C, strain YPT6 (second series), stronger effect = lower value 1.04 | S. cerevisiae deletion strains, locus YLR262C, strain YPT6, stronger effect = lower value 1.02 | S. cerevisiae deletion strains, locus YLR268W, strain sec22, stronger effect = lower value 1 | S. cerevisiae deletion strains, locus YLR320W, strain mms22, stronger effect = lower value 1.02 | S. cerevisiae deletion strains, locus YLR330W, strain CHS5, stronger effect = lower value 0.992 | S. cerevisiae deletion strains, locus YLR342W, strain FKS1 (second series), stronger effect = lower value 1.02 | S. cerevisiae deletion strains, locus YLR342W, strain FKS1, stronger effect = lower value 1.03 | S. cerevisiae deletion strains, locus YLR357W, strain rsc2, stronger effect = lower value 1.02 | S. cerevisiae deletion strains, locus YLR370C, strain arc18, stronger effect = lower value 1.02 | S. cerevisiae deletion strains, locus YLR371W, strain rom2, stronger effect = lower value 0.994 | S. cerevisiae deletion strains, locus YLR384C, strain iki3, stronger effect = lower value 1.02 | S. cerevisiae deletion strains, locus YLR418C, strain cdc73, stronger effect = lower value 0.998 | S. cerevisiae deletion strains, locus YML016C, strain PPZ1, stronger effect = lower value 0.987 | S. cerevisiae deletion strains, locus YML032C, strain rad52, stronger effect = lower value 1 | S. cerevisiae deletion strains, locus YML120C, strain ndi1, stronger effect = lower value 1.02 | S. cerevisiae deletion strains, locus YML124C, strain tub3, stronger effect = lower value 0.993 | S. cerevisiae deletion strains, locus YMR058W, strain fet3, stronger effect = lower value 1.01 | S. cerevisiae deletion strains, locus YMR078C, strain ctf18, stronger effect = lower value 0.989 | S. cerevisiae deletion strains, locus YMR125W, strain sto1, stronger effect = lower value 1.03 | S. cerevisiae deletion strains, locus YMR129W, stronger effect = lower value 1.01 | S. cerevisiae deletion strains, locus YMR205C, strain PFK2, stronger effect = lower value 1.03 | S. cerevisiae deletion strains, locus YMR223W, strain ubp8, stronger effect = lower value 0.994 | S. cerevisiae deletion strains, locus YMR231W, strain pep5, stronger effect = lower value 1.02 | S. cerevisiae deletion strains, locus YMR263W, strain SAP30, stronger effect = lower value 1.04 | S. cerevisiae deletion strains, locus YMR307W, strain GAS1, stronger effect = lower value 1.05 | S. cerevisiae deletion strains, locus YNL067W, strain RPL9B, stronger effect = lower value 1.08 | S. cerevisiae deletion strains, locus YNL071W, strain lat1, stronger effect = lower value 1.02 | S. cerevisiae deletion strains, locus YNL128W, strain TEP1, stronger effect = lower value 1.02 | S. cerevisiae deletion strains, locus YNL153C, strain GIM3, stronger effect = lower value 1 | S. cerevisiae deletion strains, locus YNL183C, strain NPR1, stronger effect = lower value 0.956 | S. cerevisiae deletion strains, locus YNL209W, strain ssb2, stronger effect = lower value 1.01 | S. cerevisiae deletion strains, locus YNL233W, strain BNI4, stronger effect = lower value 1 | S. cerevisiae deletion strains, locus YNL248C, strain rpa49, stronger effect = lower value 1.04 | S. cerevisiae deletion strains, locus YNL250W, strain rad50, stronger effect = lower value 0.99 | S. cerevisiae deletion strains, locus YNL271C, strain bni1, stronger effect = lower value 0.99 | S. cerevisiae deletion strains, locus YNL298W, strain CLA4, stronger effect = lower value 0.982 | S. cerevisiae deletion strains, locus YNL307C, strain MCK1, stronger effect = lower value 1.01 | S. cerevisiae deletion strains, locus YNL322C, strain KRE1 (second series), stronger effect = lower value 1.04 | S. cerevisiae deletion strains, locus YNL322C, strain KRE1, stronger effect = lower value 1 | S. cerevisiae deletion strains, locus YNR049C, strain mso1, stronger effect = lower value 1.02 | S. cerevisiae deletion strains, locus YNR052C, strain pop2, stronger effect = lower value 1 | S. cerevisiae deletion strains, locus YOL006C, strain TOP1, stronger effect = lower value 0.995 | S. cerevisiae deletion strains, locus YOL012C, strain htz1 1.75 | S. cerevisiae deletion strains, locus YOR001W, strain rrp6, stronger effect = lower value 1.03 | S. cerevisiae deletion strains, locus YOR061W, strain CKA2, stronger effect = lower value 0.994 | S. cerevisiae deletion strains, locus YOR069W, strain VPS5, stronger effect = lower value 0.998 | S. cerevisiae deletion strains, locus YOR070C, strain gyp1, stronger effect = lower value 1.01 | S. cerevisiae deletion strains, locus YOR080W, strain dia2, stronger effect = lower value 1.04 | S. cerevisiae deletion strains, locus YOR083W, strain WHI5, stronger effect = lower value 1.02 | S. cerevisiae deletion strains, locus YOR106W, strain vam3, stronger effect = lower value 1.03 | S. cerevisiae deletion strains, locus YOR136W, strain idh2, stronger effect = lower value 0.988 | S. cerevisiae deletion strains, locus YOR144C, strain elg1, stronger effect = lower value 0.979 | S. cerevisiae deletion strains, locus YOR184W, strain ser1, stronger effect = lower value 0.993 | S. cerevisiae deletion strains, locus YOR231W, strain MKK1, stronger effect = lower value 0.978 | S. cerevisiae deletion strains, locus YOR265W, strain rbl2, stronger effect = lower value 1.02 | S. cerevisiae deletion strains, locus YOR270C, strain vph1, stronger effect = lower value 1.03 | S. cerevisiae deletion strains, locus YOR290C, strain snf2, stronger effect = lower value 1.01 | S. cerevisiae deletion strains, locus YOR316C, strain cot1, stronger effect = lower value 0.994 | S. cerevisiae deletion strains, locus YPL051W, strain arl3, stronger effect = lower value 1.03 | S. cerevisiae deletion strains, locus YPL055C, strain LGE1, stronger effect = lower value 1.03 | S. cerevisiae deletion strains, locus YPL078C, strain atp4, stronger effect = lower value 1.02 | S. cerevisiae deletion strains, locus YPL106C, strain sse1, stronger effect = lower value 1.04 | S. cerevisiae deletion strains, locus YPL240C, strain hsp82, stronger effect = lower value 1.03 | S. cerevisiae deletion strains, locus YPL241C, strain CIN2, stronger effect = lower value 1.01 | S. cerevisiae deletion strains, locus YPL256C, strain CLN2, stronger effect = lower value 0.957 | S. cerevisiae deletion strains, locus YPR141C, strain kar3, stronger effect = lower value 0.984 | S. cerevisiae deletion strains, locus YPR163C, strain tif3, stronger effect = lower value 0.991 | S. cerevisiae deletion strains, locus YPR167C, strain met16, stronger effect = lower value 0.994 | S. cerevisiae deletion strains, strain wtn01, stronger effect = lower value 0.993 | S. cerevisiae strains, strain wild type, stronger effect = lower value 1.03
